# Screening data as filed in PubChem BioAssay.
# MARV entry inh: inhibitors of Marburg virus binding or cell entry; Marburg virus pseudotyped entry inhibition, cell reporter; Potency, µM (titrated, usually from 37.8 µM), usual class: inhibitors; actives 1.8% (n = 300,000); AID 540276; calls by dose curve; tested in HEK293 cells
# RE007 growth inh: less growth of the S. pombe RE007 Vpr strain; S. pombe RE007 Vpr strain, BacTiter-Glo ATP luminescence, 24 h; Potency, µM (highest dose often 92.2 µM), hits mostly inhibitors; actives 0.21% (n = 360,000); active = well fitted falling curve with a large enough effect; inconclusive = small, poorly fitted or top-dose-only effect; inactive = no such curve, though single readings can be large or run the other way; note: nearly all actives have a fitted effect of over 50% in size
#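 Fission yeast RE007 carrying one integrated HIV-1 vpr copy, seeded at OD 0.01 in PMG+AL medium with 23 nL pinned compound. Grown 24 h at 30 degrees; viability read by BacTiter-Glo luminescence after 5 min.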
# Sm TGR block: inhibitors of Schistosoma mansoni thioredoxin glutathione reductase; purified TGR, DTNB reduction, TNB absorbance 405 nm; Potency, µM (series often up to 114 µM), most hits filed as inhibitors; actives 3% (n = 360,000); AID 485364; note: nearly all actives have a fitted effect of over 60% in size
#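 Kinetic colorimetric format: TGR-catalysed, NADPH-driven DTNB reduction monitored via TNB absorbance. Enzyme dispensed at 20 nM; compound exposure 15 min at room temperature before reaction start.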
# LASV entry inh: Lassa virus entry inhibition. Lassa virus pseudotype entry inhibition, cell reporter. Potency, µM (series often up to 37.9 µM), hits mostly inhibitors. actives 1.2% (n = 300,000); calls by dose curve; tested in HEK293 cells; note: nearly all actives have a fitted effect of over 50% in size
# HCV inh: inhibitors of hepatitis C virus infection | Huh7.5.1 HCVcc-Cre infection, luciferase reporter, 44 h | AID 651820 | actives 3.4% (n = 340,000) | Potency, µM (series often up to 41.8 µM), most hits filed as inhibitors
#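 Luciferase read-out (15 sec integration) after a 15 min room-temperature substrate step quantifies HCVcc-Cre infection. Cells, 1,000 per well, had compound added 4 h post-plating, then virus at ~0.5 moi, and were cultured 44 h.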
# FMDV inh: antivirals against foot and mouth disease virus | FMDV antiviral cell-based qHTS | Potency, µM (highest dose often 57.9 µM), hits mostly inhibitors | actives 1.2% (n = 410,000); calls by dose curve; tested in HEK293T cells; note: read-out not given here; nearly all actives have a fitted effect of over 45% in size
# Numbers stand for hits; – = inactive; ? = inconclusive; · = not tested or not shown. The list is not random: actives were taken first. Their share in the collection is about 7.2%. Unless noted, calls come from the whole dose curve; as a rule, active = well fitted curve in the direction sought with a large enough effect; inconclusive = small, poorly fitted or top-dose-only effect, or another doubt; inactive = no such curve, though single readings can be large; an effect the other way counts as inactive or inconclusive.
SMILES,MARV entry inh,RE007 growth inh,Sm TGR block,LASV entry inh,HCV inh,FMDV inh
COc1ccccc1NC(=O)c1ccc(-c2ccc(Br)cc2)o1,–,?,–,?,8.9µM,–
COc1ccc(-c2ccc3c(c2)[C@@H]2C[C@H](N(C)C(=O)Nc4ccccc4)[C@H]([C@H](C)O)C(=O)N2CC3)cc1,·,–,·,·,2µM,–
CC(C)Sc1nc(SCC(=O)O)c2c3c(sc2n1)COC(C)(C)C3,·,–,–,·,–,–
O=C1C(Cl)=C(Nc2ccccc2O)C(=O)N1CCc1ccccc1,?,·,28µM,?,–,–
COc1cc2c(cc1OC)C(c1ccc(-c3cc(Cl)ccc3Cl)o1)=NCC2,?,–,–,?,?,17.8µM
CCOC(=O)c1c(C)nn(-c2ccc(NC(=O)/C=C/C(=O)O)cc2)c1C,?,–,50µM,?,–,–
Cc1cc(C)cc(NC(=O)c2sc3nc4n(c(=O)c3c2C)N=C(c2ccc(F)cc2)CS4)c1,·,·,–,–,·,–
N#Cc1ccc(S(=O)(=O)N2CCN(CN3C(=O)CC4(CCCC4)C3=O)CC2)cc1,·,–,·,·,·,–
CN1CCC(OC(=O)COc2ccc(Br)cc2)CC1,?,–,20µM,–,–,–
O=C(CC(C(=O)O)c1ccc(Cl)cc1)c1ccccc1 (configuration not stated),–,–,–,–,–,–
Cc1ccc(CN2CCc3nc(SCC(=O)Nc4cccc(C)c4C)[nH]c(=O)c3C2)cc1,–,·,–,?,·,–
CCn1c(=O)cc(SCC(=O)N2CCN(c3cc(C)ccc3C)CC2)c2ccccc21,–,·,–,–,·,–
COc1ccc(-c2cn(-c3ccccc3)nc2CO)cc1,?,–,–,–,–,–
Fc1ccc2[nH]c3c(N4CCc5ccccc5C4)ncnc3c2c1,?,–,–,?,5.01µM,?
CCc1ccc(Sc2cc(C(=O)NCc3ccccc3OC)c3ccccc3n2)cc1,·,·,–,?,·,–
C=CCN1CC[C@]23c4c5ccc(O)c4OC2C(=O)CC[C@@]3(O)C1C5 (some centres not stated),·,–,40µM,·,2.5µM,–
Cc1ccc(C(=O)Nc2sc(C)c(-c3ccccc3)c2C(N)=O)cc1[N+](=O)[O-],?,–,–,?,–,1.8µM
CN1CCN(c2ncnc3c2cnn3C)CC1,·,–,–,·,–,–
COc1cc(C)c(NC(=O)c2cc(C3CC3)nc3c2cnn3C(C)C)cc1OC,·,–,–,·,5µM,?
COc1cc2c(-c3ccc4cc[nH]c4c3)c(-c3ccc(C#N)cc3)oc(=O)c2cc1OC,·,–,–,·,11.2µM,–
COc1ccc(CCN2C(=O)N(c3ccc(C)cc3)C(=O)C2CC(=O)Nc2ccc(OC)cc2)cc1 (configuration not stated),?,·,–,?,·,–
COC(=O)c1c(NC(=O)/C=C/C(=O)O)sc(C)c1-c1ccc(C)c(C)c1,?,–,–,–,–,?
CCOC(=O)C1(Cc2cccc(OC)c2)CCCN(C(=O)c2cc(CC(C)C)[nH]n2)C1 (configuration not stated),–,–,–,?,–,–
Cc1ccc(CC2(OCCN(C)C)CCC(C(C)(C)C)CC2)cc1 (configuration not stated),10µM,–,·,?,–,?
COc1ccc(NC(=O)CSc2nc3ccccc3n2-c2ccccc2)c([N+](=O)[O-])c1,12µM,–,–,?,?,–
SMILES,MARV entry inh,RE007 growth inh,Sm TGR block,LASV entry inh,HCV inh,FMDV inh
CCOC(=O)Cn1c(S(=O)(=O)Cc2cccc(F)c2)nc(-c2ccccc2)c1-c1ccccc1,2.6µM,–,–,7.3µM,?,–
COCCn1c(CNC(=O)c2cccc(N(C)C)c2)nc2cccnc21,·,·,–,–,·,–
COc1cccc(N=CC2=C(O)CC(C)(C)CC2=O)c1,?,?,–,–,–,–
COc1ccc(OCC(=O)OC2CCN(C)CC2)cc1,–,–,–,–,–,–
Cc1nc(SCC(=O)Nc2ccc(C)c(Cl)c2)cc(-c2ccccc2)n1,–,·,–,–,·,–
CCOC(=O)c1sc2ncn(CC(=O)Nc3cc(Cl)ccc3C)c(=O)c2c1C,–,·,–,–,·,–
CCCCCCc1ccc(-c2ncc(N)cn2)cc1,–,?,–,–,5.6µM,–
CCN(CCC#N)c1ccc(/C=N/Nc2nc(C)cc(=O)[nH]2)c(C)c1,–,–,–,–,?,–
